Measured values: PubChem BioAssay (NCATS)
“And” between values parts separate entries of the source, which are not always exact repeats. Equal entries are not always repeated. Records with an inconclusive call do not appear. Some structures have more than one record in an assay (separate samples or runs), and their calls can disagree. The source made the active and inactive calls. Calls come from the whole dose curve; as a rule, active = well fitted curve in the direction sought with a large enough effect; inconclusive = small, poorly fitted or top-dose-only effect, or another doubt; inactive = no such curve, though single readings can be large; an effect the other way counts as inactive or inconclusive.

Assays:
[1] = tested on: WaGa; assay: qHTS assay to identify novel small-molecules to repurpose for Merkel cell carcinoma treatment (AID 1296009); settings: MCC and control cell lines, CellTiter-Glo viability, 72 h; series mostly up to 46 µM; note: nearly all actives have a fitted effect of over 60% in size
Outline: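 After compound transfer in DMSO, plates were kept 72 hr at 37 degree celsius. Luminescent ATP signal from CellTiter-Glo served as viability measure, normalized against DMSO and no-cell controls.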

[2] = tested on: C33A; assay: Primary qHTS to identify gynecologic anti-cancer compounds using libraries of approved drugs and bioactive compounds (AID 1345084); settings: Gynecologic cancer cell panel viability, ATPlite luminescence, 48 h; series mostly up to 57.5 µM; note: nearly all actives have a fitted effect of over 55% in size; note: potency is the fitted concentration of half-maximal effect
Outline: (§1)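 Five-concentration response, 48 h; readout is ATP-driven luciferase luminescence.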

[3] = tested on: CAOV3; assay: as above; settings: Gynecologic cancer cell panel viability, ATPlite luminescence, 48 h; series mostly up to 57.5 µM
Outline: as §1

[4] = tested on: CASKI; assay: as above; settings: Gynecologic cancer cell panel viability, ATPlite luminescence, 48 h; series mostly up to 57.5 µM
Outline: as §1

[5] = tested on: Es-2; assay: as above; settings: Gynecologic cancer cell panel viability, ATPlite luminescence, 48 h; series mostly up to 57.5 µM
Outline: as §1

[6] = tested on: HeLa; assay: as above; settings: Gynecologic cancer cell panel viability, ATPlite luminescence, 48 h; series mostly up to 57.5 µM
Outline: as §1

[7] = tested on: Hek293T; assay: as above; settings: Gynecologic cancer cell panel viability, ATPlite luminescence, 48 h, control line for the selectivity index; series mostly up to 57.5 µM
Outline: as §1

[8] = tested on: JEG-3; assay: as above; settings: Gynecologic cancer cell panel viability, ATPlite luminescence, 48 h; series mostly up to 57.5 µM
Outline: as §1

[9] = tested on: OV90; assay: as above; settings: Gynecologic cancer cell panel viability, ATPlite luminescence, 48 h; series mostly up to 57.5 µM
Outline: as §1

[10] = tested on: PA-1; assay: as above; settings: Gynecologic cancer cell panel viability, ATPlite luminescence, 48 h; series mostly up to 57.5 µM
Outline: as §1

[11] = tested on: SKOV3; assay: as above; settings: Gynecologic cancer cell panel viability, ATPlite luminescence, 48 h; series mostly up to 57.5 µM
Outline: as §1

[12] = tested on: Tov-21-G; assay: as above; settings: Gynecologic cancer cell panel viability, ATPlite luminescence, 48 h; series mostly up to 57.5 µM
Outline: as §1

[13] = tested on: Tov112D; assay: as above; settings: Gynecologic cancer cell panel viability, ATPlite luminescence, 48 h; series mostly up to 57.5 µM
Outline: as §1

[14] = Drug repurposing screens with cells derived from glioblastoma tumor samples (AID 1345199); settings: GBM patient neurospheres viability, ATP luminescence, 48 h; note: nearly all actives have a fitted effect of over 40% in size; note: potency is the fitted concentration of half-maximal effect
Outline: (§2)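 Four patient lines of CD133+ GBM neurospheres were screened at several concentrations; hits were retested in those lines plus three slower-growing GBM lines, using 48-hour treatment and ATP-based viability.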

[15] = tested on: astro; assay: as above; settings: viability, ATP luminescence, 48 h; series mostly up to 45.9 µM
Outline: as §2

[16] = at 45.9 µM (top of the series), tumour line B
[17] = at 45.9 µM (top of the series), tumour line D
[18] = at 46 µM (top of the series), tumour line A
[19] = at 46.1 µM (top of the series), tumour line C
% is set by controls: 0 for no effect and ±100 for the full control effect.

N[C@@H](CSSC[C@H](N)C(=O)O)C(=O)O
inactive: activity change, negative = cytotoxicity [1] 9.72% [at 0.597 µM] | activity change, negative = cytotoxicity [2] 7.09% [at 0.462 µM] | activity change, negative = cytotoxicity [3] -5.94% [at 0.462 µM] | activity change, negative = cytotoxicity [4] 7.1% [at 0.462 µM] | activity change, negative = cytotoxicity [5] -1.97% [at 0.462 µM] | activity change, negative = cytotoxicity [6] 1.97% [at 0.462 µM] | activity change, negative = cytotoxicity [7] 4.09% [at 0.462 µM] | activity change, negative = cytotoxicity [8] -2.56% [at 0.462 µM] | activity change, negative = cytotoxicity [9] 16.5% [at 0.462 µM] | activity change, negative = cytotoxicity [10] -8.19% [at 0.462 µM] | activity change, negative = cytotoxicity [11] 0% [at 0.462 µM] | activity change, negative = cytotoxicity [12] 3.42% [at 0.462 µM] | activity change, negative = cytotoxicity [13] 1.24% [at 0.462 µM] | activity, negative = cell killing [14, 16] 7.37% | activity, negative = cell killing [14, 17] 8.78% | activity, negative = cell killing [14, 18] 8.9% | activity, negative = cell killing [14, 19] -5.12% | Potency [15]

CCOc1ccc2ccccc2c1C(=O)N[C@@H]1C(=O)N2[C@@H]1SC(C)(C)[C@@H]2C(=O)O
inactive: Potency [1] | Potency [2] | Potency [3] | Potency [4] | Potency [5] | Potency [6] | Potency [7] | Potency [8] | Potency [9] | Potency [10] | Potency [11] | Potency [12] | Potency [13] | activity, negative = cell killing ([14]; at 20 µM (top of the series), tumour line C) 10.1% | activity, negative = cell killing ([14]; at 21.2 µM (top of the series), tumour line B) -3.6% | activity, negative = cell killing ([14]; at 21.2 µM (top of the series), tumour line D) -26.3% | activity, negative = cell killing ([14]; at 21.3 µM (top of the series), tumour line A) -12.7% | Potency [15]

NC(N)=NCCC[C@H](N)C(=O)O
inactive: activity change, negative = cytotoxicity [1] 4.2% [at 4.84 µM] | activity change, negative = cytotoxicity [2] -3.38% [at 6.55 µM] | activity change, negative = cytotoxicity [3] 24.7% [at 6.55 µM] | activity change, negative = cytotoxicity [4] 1.66% [at 6.55 µM] | activity change, negative = cytotoxicity [5] 2.88% [at 6.55 µM] | activity change, negative = cytotoxicity [6] 8.2% [at 6.55 µM] | activity change, negative = cytotoxicity [7] 14.9% [at 6.55 µM] | activity change, negative = cytotoxicity [8] 7.79% [at 6.55 µM] | activity change, negative = cytotoxicity [9] 6.81% [at 6.55 µM] | activity change, negative = cytotoxicity [10] 23.1% [at 6.55 µM] | activity change, negative = cytotoxicity [11] 0% [at 6.55 µM] | activity change, negative = cytotoxicity [12] -4.36% [at 6.55 µM] | activity change, negative = cytotoxicity [13] 4.12% [at 6.55 µM] | activity, negative = cell killing [14, 16] -14.6% | activity, negative = cell killing [14, 17] -0.948% | activity, negative = cell killing [14, 18] -22.1% | activity, negative = cell killing [14, 19] 18.8% | Potency [15]

CC(=O)CCC(=O)O
inactive: Potency [1] | Potency [2] | Potency [3] | Potency [4] | Potency [5] | Potency [6] | Potency [7] | Potency [8] | Potency [9] | Potency [10] | Potency [11] | Potency [12] | Potency [13] | activity, negative = cell killing [14, 16] -11.2% | activity, negative = cell killing [14, 17] -13.2% | activity, negative = cell killing [14, 18] -21% | activity, negative = cell killing [14, 19] -0.404% | Potency [15]

C[C@]12CC[C@@H]3c4ccc(O)cc4CC[C@H]3[C@@H]1CC[C@@H]2OC(=O)CCC1CCCC1
inactive: Potency [1] | Potency [2] | Potency [3] | Potency [4] | Potency [5] | Potency [7] | Potency [8] | Potency [9] | Potency [10] | Potency [11] | Potency [12] | Potency [13] | activity, negative = cell killing [14, 19] -26.4% and -9.85%
active: Potency [6] 10 µM and 20 µM | Potency ([14]; tumour line A) 7.94 µM and 22.4 µM | Potency ([14]; tumour line B) 35.5 µM | Potency ([14]; tumour line D) 35.5 µM and 20 µM

O=Cc1ccccc1C=O
active: Potency ([14]; tumour line D) 35.5 µM
inactive: Potency [1] | Potency [2] | Potency [3] | Potency [4] | Potency [5] | Potency [6] | Potency [7] | Potency [8] | Potency [9] | Potency [10] | Potency [11] | Potency [12] | Potency [13] | activity, negative = cell killing [14, 19] -17%

CCCCc1ncc(/C=C(\Cc2cccs2)C(=O)O)n1Cc1ccc(C(=O)O)cc1
inactive: Potency [1] | Potency [2] | Potency [3] | Potency [4] | Potency [5] | Potency [6] | Potency [7] | Potency [8] | Potency [9] | Potency [10] | Potency [11] | Potency [12] | Potency [13] | activity, negative = cell killing [14, 16] -7.78% | activity, negative = cell killing [14, 17] 9.77% | activity, negative = cell killing [14, 18] -19.8% | activity, negative = cell killing [14, 19] -1.88% | Potency [15]

CC1=C(C/C=C(\C)CCC[C@H](C)CCC[C@H](C)CCCC(C)C)C(=O)c2ccccc2C1=O
active: Potency ([14]; tumour line A) 11.2 µM
inactive: Potency [1] | Potency [2] | Potency [3] | Potency [4] | Potency [5] | Potency [6] | Potency [7] | Potency [8] | Potency [9] | Potency [10] | Potency [11] | Potency [12] | Potency [13] | activity, negative = cell killing [14, 19] -10.9%

O=C1N=C(O)CN1/N=C/c1ccc(-c2ccc([N+](=O)[O-])cc2)o1
inactive: Potency [1] | Potency [2] | Potency [3] | Potency [4] | Potency [5] | Potency [6] | Potency [7] | Potency [8] | Potency [9] | Potency [10] | Potency [11] | Potency [12] | Potency [13] | activity, negative = cell killing [14, 16] -7.61% | activity, negative = cell killing [14, 17] 2.91% | activity, negative = cell killing [14, 18] -22.1% | activity, negative = cell killing [14, 19] -1.99% | Potency [15]

CN(C)CC[C@@H](c1ccc(Cl)cc1)c1ccccn1
active: Potency ([14]; tumour line A) 14.1 µM
inactive: Potency [1] | Potency [2] | Potency [3] | Potency [4] | Potency [5] | Potency [6] | Potency [7] | Potency [8] | Potency [9] | Potency [10] | Potency [11] | Potency [12] | Potency [13] | activity, negative = cell killing [14, 16] -9.08% | activity, negative = cell killing [14, 17] -26.8% | activity, negative = cell killing [14, 19] -11.4% | Potency [15]
